In assay [1] the target is Acetylcholinesterase (Homo sapiens) (UniProt P22303). Kind of assay: Acetylcholinesterase (AChE) small molecule antagonists: colormetric cell-based qHTS assay (AID 1347395; calls by dose curve; further: nearly all actives have a fitted effect of over 30% in size). Put shortly:
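Quantitative HTS in attached SH-SY5Y cells: 30 min compound exposure, then 90 min with acetylthiocholine and DTNB at 37 C; colour from thiocholine reports AChE activity.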
On the technique in general: qHTS replaces the single test concentration by a dilution series.

Assay [2] has the same target. Kind of assay: Acetylcholinesterase (AChE) small molecule antagonists: enzyme-based qHTS assay (AID 1347397; calls by dose curve; further: nearly all actives have a fitted effect of over 55% in size). The settings on record: Potency: AChE enzyme activity inhibition. Put shortly:
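In this quantitative HTS, compounds from the Tox21 10K collection were preincubated 30 min at ambient temperature with recombinant human AChE dispensed at 50 mU/mL. Hydrolysis of acetylthiocholine was then followed for 10 min by DTNB colour development.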

The target is the same in assay [3]. In words: Acetylcholinesterase (AChE) small molecule antagonists: fluorescence cell-based qHTS assay (AID 1347398; calls by dose curve; further: nearly all actives have a fitted effect of over 50% in size). The conditions noted are these: Potency: AChE activity. Put shortly: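 Cells (SH-SY5Y) attached overnight, were dosed with compound or DMSO vehicle for 30 min at 37 C, and then incubated 40 min at room temperature with acetylthiocholine and Thiolite Green; green fluorescence indexed AChE activity.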

For assay [4] the target is unchanged. Kind of assay: Acetylcholinesterase (AChE) small molecule antagonists: enzyme-based qHTS assay with human liver microsomes (AID 1347399; calls by dose curve; further: nearly all actives have a fitted effect of over 60% in size). The settings on record: Potency: qHTS inhibition. The essentials: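 Recombinant human AChE (50 mU/mL in the enzyme mix) and human liver microsomes (0.25 mg/mL final) were preincubated with compound and NADPH (0.25 mg/mL final) for 30 min at 37 C. Acetylthiocholine/DTNB was then added; thiocholine was read colorimetrically after 10 min at room temperature.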

In assay [5] the target is Cytochrome P450 2D6 (Homo sapiens) (UniProt P10635). In words: Cytochrome P450 Family 2 Subfamily D Member 6 (CYP2D6) small molecule antagonists: luciferase reporter qHTS assay (AID 1671196). Further: nearly all actives have a fitted effect of over 50% in size. Put shortly:
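Quantitative HTS of Tox21 chemicals against CYP2D6 using a luminescent proluciferin substrate. After NADPH addition, 1 h room-temperature reaction; luminescence recorded 20 min post detection reagent.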
(In general: Reporter assays use an easily measured gene product as a stand-in for the process of interest.)

Assay [6] has as its target Cytochrome P450 2C19 (Homo sapiens) (UniProt P33261). In words: Cytochrome P450 Family 2 Subfamily C Member 19 (CYP2C19) small molecule antagonists: luciferase reporter qHTS assay (AID 1671197). Further: nearly all actives have a fitted effect of over 65% in size. The essentials: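 Enzyme-substrate mix with proluciferin substrate (P450-Glo CYP2C19 system) preincubated with compounds 10 min at room temperature; NADPH regeneration solution added, 37C for 1 h; detection reagent stops reaction, luminescence read after 20 min. Ketoconazole positive control.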

Assay [7] has as its target Cytochrome P450 2C9 (Homo sapiens) (UniProt P11712). Kind of assay: Cytochrome P450 Family 2 Subfamily C Member 9 (CYP2C9) small molecule antagonists: luciferase reporter qHTS assay (AID 1671198). Further: nearly all actives have a fitted effect of over 50% in size. The essentials:
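P450-Glo proluciferin substrate with CYP2C9 enzyme; 10 min RT preincubation, then NADPH regeneration 1 h at 37C; luciferin detection reagent 20 min RT, luminescence in relative luminescence units.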

Assay [8] addresses Cytochrome P450 1A2 (Homo sapiens) (UniProt P05177). In words: Cytochrome P450 Family 1 Subfamily A Member 2 (CYP1A2) small molecule antagonists: luciferase reporter qHTS assay (AID 1671199). Further: nearly all actives have a fitted effect of over 50% in size. The essentials: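 Quantitative high-throughput format using the P450-Glo CYP1A2 system. Reaction initiated by NADPH regeneration solution, 1 h at room temperature, then stopped with detection reagent; luminescence measured 20 min later.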

In assay [9] the target is Voltage-gated inwardly rectifying potassium channel KCNH2 (Homo sapiens) (UniProt Q12809). Kind of assay: Human Ether-a-go-go-Related Gene (hERG) channel small molecule antagonists: fluorescence cell-based qHTS assay (AID 1671200). Further: nearly all actives have a fitted effect of over 50% in size. Put shortly:
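First, 1000 cells per well are seeded and cultured overnight at 37 C. Next, FluxOR II dye is loaded for 1 h at room temperature, protected from light. After 10 more minutes, stimulus is added and fluorescence is read.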
A general note: The hERG channel carries a current that helps repolarise heart muscle cells.

The target of assay [10] is Cytochrome P450 3A4 (Homo sapiens) (UniProt P08684). Kind of assay: Cytochrome P450 Family 3 Subfamily A Member 4 (CYP3A4) small molecule antagonists: luciferase reporter qHTS assay (AID 1671201). Further: nearly all actives have a fitted effect of over 50% in size. The essentials:
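Enzyme and proluciferin substrate are mixed with test chemicals for 10 min, then NADPH regeneration system drives turnover for 1 h at room temperature. A detection reagent halts the reaction; luminescence after 20 min gives relative activity.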

Values joined by “and” are separate entries in the source; they are usually repeats but may differ in a detail not shown here. Equal values may be shown once. Results filed as inconclusive are left out. Some compounds were tested as several samples or in several runs, with calls that do not always agree. Active and inactive are the calls of the source. Unless noted, the call rests on the fitted dose curve; in most records, active means well fitted curve in the direction sought with a large enough effect in the repeat runs; inconclusive means weak or mixed curves; inactive means no such curve, though single readings can be large; an effect the other way counts as inactive or inconclusive.
Potency means the concentration at half of the fitted maximal effect.

Cytochrome P450 2C9 (Homo sapiens), sequence (P11712 whole entry, looked up): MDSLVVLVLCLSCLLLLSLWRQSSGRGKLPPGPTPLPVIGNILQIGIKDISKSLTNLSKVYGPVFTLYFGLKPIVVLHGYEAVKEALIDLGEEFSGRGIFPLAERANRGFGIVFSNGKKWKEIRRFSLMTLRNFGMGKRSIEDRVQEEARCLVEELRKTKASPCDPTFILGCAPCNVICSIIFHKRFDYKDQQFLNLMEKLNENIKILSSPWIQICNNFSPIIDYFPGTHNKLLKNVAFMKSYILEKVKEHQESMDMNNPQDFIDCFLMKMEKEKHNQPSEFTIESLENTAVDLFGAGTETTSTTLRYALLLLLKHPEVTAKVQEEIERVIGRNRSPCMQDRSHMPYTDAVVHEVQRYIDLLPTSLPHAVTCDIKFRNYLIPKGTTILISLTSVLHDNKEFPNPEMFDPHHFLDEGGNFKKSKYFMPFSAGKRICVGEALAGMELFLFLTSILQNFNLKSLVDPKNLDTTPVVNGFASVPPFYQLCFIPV
Voltage-gated inwardly rectifying potassium channel KCNH2 (Homo sapiens), sequence (Q12809 whole entry, looked up): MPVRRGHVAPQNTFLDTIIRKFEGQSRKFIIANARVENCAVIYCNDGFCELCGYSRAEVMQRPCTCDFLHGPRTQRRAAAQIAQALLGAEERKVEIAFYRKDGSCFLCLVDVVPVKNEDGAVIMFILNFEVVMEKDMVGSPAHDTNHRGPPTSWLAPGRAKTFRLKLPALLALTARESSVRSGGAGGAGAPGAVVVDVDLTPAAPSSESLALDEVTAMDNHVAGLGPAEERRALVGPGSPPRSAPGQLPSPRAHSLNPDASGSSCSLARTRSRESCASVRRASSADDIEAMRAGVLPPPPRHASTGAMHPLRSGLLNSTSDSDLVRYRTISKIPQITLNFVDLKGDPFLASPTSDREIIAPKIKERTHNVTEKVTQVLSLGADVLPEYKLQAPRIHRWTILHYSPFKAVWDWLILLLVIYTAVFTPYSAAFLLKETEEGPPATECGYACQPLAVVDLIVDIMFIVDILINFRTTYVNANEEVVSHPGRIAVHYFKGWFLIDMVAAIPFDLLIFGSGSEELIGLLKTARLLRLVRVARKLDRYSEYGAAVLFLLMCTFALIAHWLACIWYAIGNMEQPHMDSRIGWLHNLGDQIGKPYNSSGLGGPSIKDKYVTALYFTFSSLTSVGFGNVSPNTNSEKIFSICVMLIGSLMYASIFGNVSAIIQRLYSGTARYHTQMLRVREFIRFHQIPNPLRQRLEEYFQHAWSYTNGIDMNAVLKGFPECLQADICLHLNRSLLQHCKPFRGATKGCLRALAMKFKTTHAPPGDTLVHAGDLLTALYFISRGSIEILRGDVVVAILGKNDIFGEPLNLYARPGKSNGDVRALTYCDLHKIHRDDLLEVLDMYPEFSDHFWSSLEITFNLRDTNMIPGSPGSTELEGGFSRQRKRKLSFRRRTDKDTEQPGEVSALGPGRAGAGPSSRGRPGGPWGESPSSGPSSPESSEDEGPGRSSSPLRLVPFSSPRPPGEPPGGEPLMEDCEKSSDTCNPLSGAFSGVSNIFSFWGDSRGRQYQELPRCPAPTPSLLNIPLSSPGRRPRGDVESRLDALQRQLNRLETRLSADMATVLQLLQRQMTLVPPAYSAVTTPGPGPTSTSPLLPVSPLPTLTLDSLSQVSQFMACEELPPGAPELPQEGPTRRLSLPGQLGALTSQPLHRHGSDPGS
Cytochrome P450 3A4 (Homo sapiens), sequence (P08684 whole entry, looked up): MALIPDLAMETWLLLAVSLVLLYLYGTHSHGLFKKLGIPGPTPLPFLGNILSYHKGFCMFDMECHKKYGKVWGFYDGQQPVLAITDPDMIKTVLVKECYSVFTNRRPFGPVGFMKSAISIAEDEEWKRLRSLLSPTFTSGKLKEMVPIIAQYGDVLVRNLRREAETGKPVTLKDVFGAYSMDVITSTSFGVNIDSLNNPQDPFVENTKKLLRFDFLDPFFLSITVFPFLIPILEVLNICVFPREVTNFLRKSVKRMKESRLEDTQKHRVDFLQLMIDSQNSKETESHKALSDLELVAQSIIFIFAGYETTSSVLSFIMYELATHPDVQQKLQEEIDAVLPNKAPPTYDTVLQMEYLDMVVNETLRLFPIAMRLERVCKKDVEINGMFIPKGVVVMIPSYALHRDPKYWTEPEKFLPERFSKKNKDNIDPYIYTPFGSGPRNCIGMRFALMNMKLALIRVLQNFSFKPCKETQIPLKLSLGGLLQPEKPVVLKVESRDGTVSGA
Cytochrome P450 2D6 (Homo sapiens), sequence (P10635 whole entry, looked up): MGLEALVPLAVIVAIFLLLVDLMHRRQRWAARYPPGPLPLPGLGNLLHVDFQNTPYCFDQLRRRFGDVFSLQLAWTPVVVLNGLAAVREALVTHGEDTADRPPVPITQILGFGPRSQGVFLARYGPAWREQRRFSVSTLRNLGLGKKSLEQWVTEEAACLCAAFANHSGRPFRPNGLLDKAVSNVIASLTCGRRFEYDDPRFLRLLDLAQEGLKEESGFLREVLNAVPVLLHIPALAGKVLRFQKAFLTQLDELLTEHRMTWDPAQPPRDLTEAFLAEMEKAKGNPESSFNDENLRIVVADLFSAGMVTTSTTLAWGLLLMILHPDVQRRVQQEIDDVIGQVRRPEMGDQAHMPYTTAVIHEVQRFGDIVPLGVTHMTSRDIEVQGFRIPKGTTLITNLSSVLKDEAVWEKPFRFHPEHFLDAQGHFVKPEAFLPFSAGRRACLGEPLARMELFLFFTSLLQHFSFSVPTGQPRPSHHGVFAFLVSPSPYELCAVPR
Acetylcholinesterase (Homo sapiens), sequence (P22303 whole entry, looked up): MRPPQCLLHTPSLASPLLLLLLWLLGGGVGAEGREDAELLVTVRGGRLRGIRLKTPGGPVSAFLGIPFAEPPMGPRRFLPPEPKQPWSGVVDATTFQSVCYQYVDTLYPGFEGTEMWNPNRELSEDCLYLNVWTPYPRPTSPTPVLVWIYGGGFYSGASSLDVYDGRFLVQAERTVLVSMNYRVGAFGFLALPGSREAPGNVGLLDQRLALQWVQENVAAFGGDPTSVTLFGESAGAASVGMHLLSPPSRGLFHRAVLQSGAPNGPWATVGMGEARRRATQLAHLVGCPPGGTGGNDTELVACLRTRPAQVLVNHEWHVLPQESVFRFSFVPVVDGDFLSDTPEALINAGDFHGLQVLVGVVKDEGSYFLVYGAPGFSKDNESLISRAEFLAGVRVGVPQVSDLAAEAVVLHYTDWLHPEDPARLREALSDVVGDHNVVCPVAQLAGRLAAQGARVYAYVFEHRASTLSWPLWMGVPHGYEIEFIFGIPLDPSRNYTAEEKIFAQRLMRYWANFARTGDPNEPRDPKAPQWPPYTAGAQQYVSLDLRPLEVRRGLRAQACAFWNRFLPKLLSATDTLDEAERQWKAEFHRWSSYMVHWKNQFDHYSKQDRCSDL
Cytochrome P450 1A2 (Homo sapiens), sequence (P05177 whole entry, looked up): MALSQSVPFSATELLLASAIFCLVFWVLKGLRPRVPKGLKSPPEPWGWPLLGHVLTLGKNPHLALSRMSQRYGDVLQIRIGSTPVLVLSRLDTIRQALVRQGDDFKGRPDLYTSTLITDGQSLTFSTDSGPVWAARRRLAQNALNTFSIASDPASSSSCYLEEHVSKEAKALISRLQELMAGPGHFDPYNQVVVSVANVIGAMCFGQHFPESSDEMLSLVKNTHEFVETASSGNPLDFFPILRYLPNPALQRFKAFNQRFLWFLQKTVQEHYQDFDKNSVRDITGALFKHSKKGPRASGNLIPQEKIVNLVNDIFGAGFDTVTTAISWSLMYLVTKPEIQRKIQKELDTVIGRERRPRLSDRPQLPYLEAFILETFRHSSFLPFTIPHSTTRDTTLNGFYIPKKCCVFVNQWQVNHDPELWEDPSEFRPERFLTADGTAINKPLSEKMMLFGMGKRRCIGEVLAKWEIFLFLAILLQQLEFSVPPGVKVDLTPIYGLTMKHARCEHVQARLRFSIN
Cytochrome P450 2C19 (Homo sapiens), sequence (P33261 whole entry, looked up): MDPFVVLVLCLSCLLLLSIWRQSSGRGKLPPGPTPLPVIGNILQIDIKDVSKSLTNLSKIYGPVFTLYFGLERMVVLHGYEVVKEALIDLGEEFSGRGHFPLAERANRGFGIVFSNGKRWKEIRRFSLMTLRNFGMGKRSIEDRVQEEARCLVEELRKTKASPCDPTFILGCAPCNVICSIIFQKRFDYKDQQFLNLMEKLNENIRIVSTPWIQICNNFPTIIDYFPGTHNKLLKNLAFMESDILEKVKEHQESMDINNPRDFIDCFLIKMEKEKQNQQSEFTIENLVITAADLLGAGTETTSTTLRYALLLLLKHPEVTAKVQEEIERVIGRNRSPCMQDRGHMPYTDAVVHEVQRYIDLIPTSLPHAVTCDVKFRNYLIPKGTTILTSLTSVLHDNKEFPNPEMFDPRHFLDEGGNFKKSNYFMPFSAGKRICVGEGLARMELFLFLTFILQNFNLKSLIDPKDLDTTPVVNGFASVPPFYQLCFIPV

For the compound `CN(C)CCC#N`, the Potency entry in assay [1], in assay [2], in assay [3], in assay [4], in [5] and in [6] was “inactive” throughout. The Potency result in assay [7], in [8], in [9] and in assay [10] was “inactive” each time.

Take `Oc1c(Br)cc(Br)cc1Br`: the Potency result in assay [1], in assay [2], in assay [3], in [4], in assay [5] and in assay [6] was “inactive” in each case. Further, the Potency entry in [9] and in [10] was “inactive” in each case. In addition, the Potency in assay [7] is 63.4 µM (active) and 39.9 µM (active) and inactive; in assay [8], 35.7 µM (active) and 63.3 µM (active) and inactive.

`CCSC(=O)N1CCCCCC1`: the Potency result in [1], in assay [2], in assay [3], in [4], in assay [8] and in [9] was “inactive” throughout. The Potency in assay [5] is 30.8 µM (active) and inactive; in assay [6], 34.6 µM (active); in assay [7], 38.8 µM (active) and inactive; in assay [10] it was 30.8 µM (active) and inactive.

Turning to `C[C@H]1C(=O)O[C@@H]2CCN3CC=C(COC(=O)[C@](C)(O)[C@]1(C)O)[C@H]23`, the Potency result in assay [1], in assay [2], in assay [3], in assay [4], in assay [6] and in assay [7] was “inactive” in each case. Further, the Potency result in assay [8], in assay [9] and in [10] was “inactive” in each case. For the same compound, the Potency entry in assay [5] was “inactive and 30.9 µM (active)”.

Take `CNC(=O)O/N=C/C(C)(C)S(C)=O` (centres undefined): the Potency is 322 nM (active) and 354 nM (active) in assay [1]; 572 nM (active) and 316 nM (active) in assay [2]; 57.2 nM (active) and 35.4 nM (active) in assay [3]; 2.87 µM (active) and 2.51 µM (active) in assay [4]. Besides, the Potency entry in [5], in assay [6], in assay [7], in [8], in assay [9] and in assay [10] was “inactive” throughout.

Consider `CC(=O)/C=C/c1ccccc1`, for which the Potency result in assay [1], in [2], in assay [3], in [4], in assay [7] and in [9] was “inactive” in each case. Further, the Potency result in assay [10] is “inactive”. Besides, the Potency entry was “inactive and 35.6 µM (active)” in assay [5]; 78.2 µM (active) in assay [6]; 31.7 µM (active) and 39.9 µM (active) in assay [8].

Consider `N#CN=C(N)N`, for which the Potency result in [1], in [2], in [3], in [4], in assay [5] and in assay [6] was “inactive” in each case. Moreover, the Potency result in assay [7], in assay [8], in [9] and in [10] was “inactive” in each case.

On to `Nc1nc(N)nc(NC2CC2)n1`, for which the Potency result in assay [1], in assay [2], in assay [3], in [4], in assay [5] and in assay [6] was “inactive” each time. Besides, the Potency entry in [7], in assay [8], in assay [9] and in assay [10] was “inactive” each time.

Regarding `O=[N+]([O-])c1ccc(Cl)cc1`, the Potency entry in assay [1], in assay [2], in [3], in assay [4], in assay [5] and in assay [6] was “inactive” in each case. Further, the Potency entry in [7], in [8], in [9] and in assay [10] was “inactive” in each case.

Consider `ClCCOCCCl`, for which the Potency result in [1], in [2], in [3], in assay [4], in assay [5] and in [6] was “inactive” each time. Moreover, the Potency result in assay [7], in assay [8], in assay [9] and in [10] was “inactive” throughout.

On to `OCc1ccco1`, for which the Potency result in assay [1], in assay [2], in [3], in assay [4], in assay [5] and in assay [6] was “inactive” each time. Also, the Potency entry in assay [8], in assay [9] and in [10] was “inactive” throughout. The Potency result in [7] is “inactive and 44.8 µM (active)”.

In the case of `Cc1cccc(C)c1N`, the Potency entry in assay [1], in assay [2], in assay [3], in assay [4], in assay [6] and in assay [7] was “inactive” in each case. Moreover, the Potency entry in assay [8], in assay [9] and in assay [10] was “inactive” in each case. Further, in assay [5], the Potency was 11.1 µM (active) and inactive.

Regarding `Clc1cnc(Oc2ccc(Oc3ncc(Cl)cc3Cl)cc2)c(Cl)c1`, the Potency result in assay [1], in [2], in assay [3], in assay [4], in assay [5] and in assay [6] was “inactive” each time. The Potency entry in assay [7] and in assay [10] was “inactive” in each case. The Potency in assay [8] was 24.9 µM (active) and inactive; in assay [9], 19.5 µM (active).

Regarding `CC(C)(C)C(=O)CCl`, the Potency entry in assay [1], in assay [2], in [3], in [4], in [5] and in [6] was “inactive” throughout. In addition, the Potency entry in assay [7], in assay [8], in [9] and in assay [10] was “inactive” each time.

For `COS(=O)(=O)OC`, the Potency result in assay [1], in [2], in [3], in assay [4], in assay [5] and in assay [6] was “inactive” in each case. Moreover, the Potency result in assay [7], in assay [8], in [9] and in assay [10] was “inactive” throughout.

Turning to `CCNc1nc(Cl)nc(NC(C)C)n1`, the Potency result in assay [1], in assay [2], in assay [3], in assay [4], in assay [5] and in assay [6] was “inactive” in each case. For the same compound, the Potency result in assay [7], in assay [9] and in assay [10] was “inactive” throughout. In [8], the Potency was 24.9 µM (active) and 22.4 µM (active).

As for `C[C@]12CC[C@H](O)CC1=CC[C@@H]1[C@@H]2CC[C@]2(C)C(=O)CC[C@@H]12`, the Potency result in [1], in assay [2], in assay [3], in assay [4], in [5] and in assay [8] was “inactive” throughout. In addition, in assay [10], the Potency entry was “inactive”. In addition, the Potency in assay [6] is 79.7 µM (active) and 71 µM (active) and inactive; in assay [7], 44.8 µM (active) and 31.7 µM (active) and 19.5 µM (active).

The record behind these values is PubChem BioAssay (Tox21).
